From PubChem
The full list was thinned out, with hits kept by preference.
ROS inducer: ROS inducers in U2OS cancer cells, primary screen, cell-based, H2DCF-DA fluorescence. U2OS ROS induction. ROS induction (% of piperlongumine), % at 10 µM. actives 2% (n = 46,000); in the data active = ROS induction above about 79%, passing the limit was not always enough;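 also: 0% = DMSO vehicle median and 100% = reference compound median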
Starred values were filed as active, the others as inactive.

SMILES	ROS inducer
COC(=O)C1=C(C)Nc2ncnn2C1c1ccc(OCC(=O)N2CCOCC2)c(OC)c1 (stereo not given)	41.3
O=C1NCCN1CCN1C(=O)c2ccccc2NC1c1ccccc1 (stereo not given)	-12.1
COc1ccccc1Nc1nc(N)nc(CSCCO)n1	123.1*
O=C(CSc1nnc(-c2ccccc2O)n1-c1ccccc1)Nc1ccc(Cl)c(C(=O)O)c1	-3.9
CC(C)(C)OC(=O)CC[C@@]12N=C(c3ccc(OCCCO)cc3)O[C@@H]1c1ccccc1CN(CCS(=O)(=O)c1ccccc1)C2=O	41.0
Cc1nc2c(C(=O)N3CCC4(CC3)OCCO4)c[nH]n2c(=O)c1Cc1ccccc1Cl	-3.2
O=C(CCCc1ccccc1)NCCc1cn2ccccc2n1	-11.9
CCOC(=O)CCCn1c(=O)c2cccn2c2ccccc21	1.3
COc1ccc([Si](C)(C)[C@H]2[C@H](CCO)O[C@@]3(C(=O)N(Cc4ccc(NC(=O)[C@H](C)O)cc4)c4ccccc43)[C@@H]2C)cc1	44.2
CN1CCN(CCCn2c(-c3ccccc3)cn3c4ccccc4nc23)CC1	12.7
C[C@H](CO)N1C[C@H](C)[C@H](CN(C)Cc2ccc(C(=O)O)cc2)Oc2c(NC(=O)c3ccc(-c4nccs4)cc3)cccc2C1=O	-6.3
C[C@H](CO)N1C[C@H](C)[C@H](CN(C)Cc2ccccc2)Oc2ccc(NC(=O)NC3CCCCC3)cc2C1=O	1.4
C=CCN1C(=O)[C@]2(O[C@H](CCO)[C@@H]([Si](C)(C)c3ccc(OC)cc3)[C@@H]2C)c2cc(N3CCOC3=O)ccc21	19.7
CC(Sc1ncnc2sc3c(c12)CCCC3)C(=O)Nc1ccc(Br)cc1 (stereo not given)	-1.1
Cc1ccccc1CSC(SCc1ccccc1C)=C(C#N)C(=O)NCc1ccco1	2.8
Cc1ccc(Cl)cc1N(CC(=O)Nc1c(F)cccc1F)S(C)(=O)=O	155.8*
Cc1cc(C(=O)Nc2cccc3c2O[C@@H](CN(C)Cc2ccccc2)[C@H](C)CN([C@H](C)CO)C3=O)n(C)n1	6.5
O=C(O)c1cc(=O)[nH]c2c(C(F)(F)F)cccc12	-6.9
COc1ccc(CNCc2cccc(OC)c2)cc1	-3.3
COc1ccc(S(=O)(=O)N(C)CC(=O)Nc2ccccc2F)cc1Cl	0.2
COc1cc(CCC(=O)N2CCC=CC2=O)cc(OC)c1OC	136.7*
O=C(Nc1csc(-c2cccs2)n1)Nc1ccc(F)cc1F	-7.2
O=C(COc1ccccc1Cl)Nc1cccc(NC(=O)c2ccco2)c1	-5.6
COc1cc2cc(Oc3ccc4ccc(=O)oc4c3)c(=O)oc2cc1OC(C)=O	5.1
COc1ccc(C#Cc2ccc3c(c2)[C@]2(C(=O)N3)[C@H](C(=O)NC[C@H](O)c3ccccc3)[C@H]3C(=O)O[C@H](c4ccccc4)[C@H](c4ccccc4)N3[C@@H]2c2ccc(OCCO)cc2)cc1	-1.0
SMILES	ROS inducer
COc1ccc(S(=O)(=O)Nc2cccc3c2O[C@H](CN(C)CC2CC2)[C@H](C)CN([C@@H](C)CO)C3=O)cc1	-0.4
C[C@H]1CN([C@@H](C)CO)C(=O)c2cc(NS(=O)(=O)c3ccccc3)ccc2O[C@H]1CN(C)CC1CC1	12.3
O=C(NCCc1nc2ccccc2n1Cc1ccccc1)c1ccccc1	-5.2
C[C@@H]1CN([C@H](C)CO)C(=O)c2cccc(NC(=O)CCCCCC(=O)Nc3ccccc3N)c2O[C@H]1CN(C)Cc1ccc(-c2ccccc2)cc1	125.7*
Cc1ccc(S(=O)(=O)N(C)CC(=O)Nc2cc(Cl)ccc2Oc2ccccc2)cc1	89.8*
C[C@H]1CN([C@@H](C)CO)C(=O)c2cccc(NC(=O)CCCCCC(=O)Nc3ccccc3N)c2O[C@@H]1CN(C)Cc1ccc(-c2ccccc2)cc1	90.6*
C[C@@H]1CN([C@@H](C)CO)C(=O)c2cccc(NC(=O)c3ccc(-c4nccs4)cc3)c2O[C@H]1CN(C)Cc1ccc(C(=O)Nc2ccccc2N)cc1	62.7
Cc1c(NC(=O)CN(c2ccc3c(c2)OCCO3)S(C)(=O)=O)c(=O)n(-c2ccccc2)n1C	-25.5
Cc1ccc(S(=O)(=O)N(C)C[C@@H]2OCCCC[C@@H](C)Oc3ccc(NC(=O)NC4CCCCC4)cc3C(=O)N([C@H](C)CO)C[C@@H]2C)cc1	18.2
Cc1ccc(OCCN2CCN(c3ncnc4scc(-c5ccccc5)c34)CC2)cc1	18.8
C[C@@H]1CN([C@H](C)CO)C(=O)c2cccc(NC(=O)c3ccc(-c4nccs4)cc3)c2O[C@H]1CN(C)Cc1ccc(C(F)(F)F)cc1	105.3*
Cc1ccc(S(=O)(=O)N2CCC(=O)c3ccccc32)cc1	11.6
C[C@H](CO)N1C[C@H](C)[C@@H](CN(C)Cc2ccncc2)Oc2c(NC(=O)CCCCCC(=O)Nc3ccccc3N)cccc2C1=O	5.1
C[C@@H]1CN([C@H](C)CO)C(=O)Cc2cc(NS(C)(=O)=O)ccc2O[C@H]1CN(C)S(=O)(=O)c1cccs1	15.1
COc1ccc(-c2cc(C(F)F)n3ncc(C(=O)Nc4cccc(S(=O)(=O)N5CCOCC5)c4)c3n2)cc1	132.6*
O=C(NCCCc1nc2ccccc2n1CCCOc1ccccc1)c1ccco1	-1.3
O=C(c1cccs1)N1CCCn2c(SCc3ccccc3)nnc21	56.7
C[C@@H]1CN([C@H](C)CO)C(=O)c2cccc(NS(=O)(=O)c3cccs3)c2O[C@@H]1CN(C)C(=O)NC1CCCCC1	-11.9
CCn1c(CCNC(=O)C2CCCCC2)nc2ccccc21	-1.2
C[C@@H]1CCCCO[C@@H](CN(C)Cc2ccc3c(c2)OCO3)[C@@H](C)CN([C@H](C)CO)C(=O)c2cc(NS(=O)(=O)c3ccccc3)ccc2O1	9.8
CCOC(=O)C1CCCN(CCP(=O)(c2ccccc2)c2ccccc2)C1 (stereo not given)	-12.7
COc1ccc(CNCc2ccc(F)cc2)cc1	-4.0
COc1ccc(-c2nsc(SCC(N)=O)n2)cc1	-2.9
Cc1cc(C)c(S(=O)(=O)N2CCc3ccccc32)c(C)c1	105.1*
COc1ccccc1Nc1nc(N)nc(CSc2ncccn2)n1	-4.7
SMILES	ROS inducer
C[C@@H]1CN([C@@H](C)CO)C(=O)c2cc(NC(=O)Nc3cccc4ccccc34)ccc2O[C@@H]1CN(C)C(=O)Nc1ccc(C(F)(F)F)cc1	41.7
COC(=O)c1cc(O)cc(OC)c1Oc1cc(C)cc(O)c1C(=O)O	14.5
C[C@@H]1CN([C@@H](C)CO)C(=O)Cc2cc(NC(=O)Nc3cccc4ccccc34)ccc2O[C@@H]1CN(C)C(=O)Nc1ccc(C(F)(F)F)cc1	161.9*
C[C@@H]1CN([C@@H](C)CO)C(=O)Cc2cc(NC(=O)NC3CCCCC3)ccc2O[C@@H]1CN(C)Cc1ccc(-c2ccccc2)cc1	14.0
COc1ccc(-c2cc(-c3ccccc3)c(C#N)c(SCS(=O)Cc3ccccc3)n2)cc1 (stereo not given)	87.1*
COc1ccc([Si](C)(C)[C@@H]2[C@@H](CCO)O[C@]3(C(=O)N(Cc4ccc(N5CCOC5=O)cc4)c4ccccc43)[C@H]2C)cc1	239.6*
Cc1cc(C)c(C#N)c(SCCS(=O)(=O)c2nc3ccccc3s2)n1	140.9*
C[C@@H]1CCCCO[C@H](CN(C)S(=O)(=O)c2ccc(F)cc2)[C@@H](C)CN([C@H](C)CO)C(=O)c2cc(NC(=O)NC3CCCCC3)ccc2O1	165.9*
COC(=O)CCCCCCC(=O)NN	-12.8
COc1cccc(NC(=S)N2CCC3(CC2)CC(=O)c2ccccc2O3)c1	-1.1
COc1cc(C(=O)NCCC(=O)N2CCN(C)CC2)cc(OC)c1OC	4.0
C[C@@H]1CN([C@H](C)CO)C(=O)c2cccc(NC(=O)c3ccc(-c4nccs4)cc3)c2O[C@H]1CN(C)Cc1ccc(C(=O)O)cc1	7.9
COC(=O)[C@H]1N=C(c2ccc(OCCCO)cc2)O[C@H]1c1ccccc1N=[N+]=[N-]	8.8
